# Experimental data from PubChem BioAssay.
# Calls of active or inactive are those of the source.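 The calls were made as follows, unless noted: active = normalized viability below 100% at a tested concentration; inactive = the rest.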
# Experiments:
# [1] = blockers of cellular phospholipid synthesis – cell-based, LOPAC library, screen 4, primary screen (AID 1347384; call rule not given here); conditions: animal cells, phospholipid biosynthesis inhibition screen; at 10 µM
# [2] = drug combination growth inhibition, ovarian cancer – cell-based, oncology-focused library, rucaparib conditional, profiling panel (AID 1508598); conditions: patient-derived ovarian cancer cells, CellTiter-Glo viability, 144 h, stronger effect = lower value
# [3] = molecular target: NAD(+) hydrolase SARM1 (Homo sapiens) (UniProt Q6SZW1); assay: blocking NAD cleavage by SARM1 SAM-TIR – cell lysate, NAD-Glo luminescence (AID 1508614;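 active = compound whose remaining NAD level is above about 45 nM, limit read from the data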;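 also: higher remaining NAD means stronger inhibition of SARM1 NADase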); conditions: SAM-TIR HEK293T lysate NADase, at 1 µM, stronger effect = higher value
# [4] = molecular target: Mitogen-activated protein kinase 7 (Homo sapiens) (UniProt Q13164); assay: Gal4-ERK5 driven luciferase induction – cell-based, HTS, primary screen (AID 1508626;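 active = luciferase signal above three times the same-plate solvent-only control wells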;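 also: luciferase driven by Gal4-ERK5 fusion binding five Gal4 sites before minimal TATA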); conditions: HeLa Gal4-ERK5 transactivation, 18 h, at 5 µM, stronger effect = higher value
# [5] = growth inhibition, single agent or in combination, cell-based, chromothripsis tumors, cisplatin or BGB combos (AID 1671449; in the data active = inhibition above about 80%;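 also: cells exposed for 96 hours; 0% = vehicle DMSO and 100% = killing by high DMSO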); conditions: LFS_MB_P medulloblastoma cells
# [6] = growth inhibition, single agent and combos, cell-based, chromothripsis tumors, cisplatin or BGB combos (AID 1671450; in the data active = inhibition above about 80%;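 also: cells exposed to compound for four days; 0% = vehicle DMSO and 100% = cell killing by high DMSO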); conditions: HDN33 neuroblastoma cells, stronger effect = higher value
# [7] = growth inhibition, single agents and combos, ICB984, cell-based, cisplatin or BGB combos, synergistic combos for chromothripsis tumors (AID 1671451; call rule not given here;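 also: cells exposed for 96 hours before readout; 0% = vehicle DMSO and 100% = killing by high DMSO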); conditions: ICB984 medulloblastoma cells, drug combinations, stronger effect = higher value
# [8] = growth inhibition, single agents and combos, LFS_MB_1R, cell-based, cisplatin or BGB combos, synergistic combos for chromothripsis tumors (AID 1671452; in the data active = inhibition above about 80%;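 also: cells exposed for 96 hours before readout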); conditions: LFS_MB_1R medulloblastoma cells, stronger effect = higher value
# [9] = growth inhibition, single agents and combos, HTB85, cell-based, BGB or cisplatin IC20 combos, synergistic combos for chromothripsis tumors (AID 1671453; in the data active = inhibition above about 80%;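 also: cells exposed for 96 hours before readout; 0% = vehicle DMSO and 100% = high DMSO killing control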); conditions: HTB85 osteosarcoma cells, drug combinations, stronger effect = higher value
# [10] = growth inhibition, single agents and combos, CRL2098, cell-based, BGB or cisplatin IC20 combos, synergistic combos for chromothripsis tumors (AID 1671454; in the data active = inhibition above about 80%;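 also: cells exposed for 96 h before readout; 0% = vehicle DMSO and 100% = killing by high DMSO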); conditions: CRL2098 osteosarcoma cells, drug combinations, stronger effect = higher value
# [11] = growth inhibition, single agents and combos, HD-MB03, cell-based, BGB or cisplatin IC20 combos, synergistic combos for chromothripsis tumors (AID 1671455; in the data active = inhibition above about 83%;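 also: 0% = vehicle DMSO and 100% = high DMSO as cytotoxic control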); conditions: HD-MB03 medulloblastoma cells, stronger effect = higher value
# [12] = growth inhibition, single agents and combos, UWB1.289, cell-based, BGB or cisplatin combos, synergistic combos for chromothripsis tumors (AID 1671456; in the data active = inhibition above about 80%;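 also: cells exposed to compound for four days; 0% = vehicle DMSO and 100% = killing by high DMSO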); conditions: UWB1.289 ovarian carcinoma cells, stronger effect = higher value
# [13] = growth inhibition, single agents and combos, LFS_MB_2R, cell-based, cisplatin combos, synergistic combos for chromothripsis tumors (AID 1671457; in the data active = inhibition above about 80%;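 also: cells exposed to compound for four days before readout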); conditions: LFS_MB_2R medulloblastoma cells, stronger effect = higher value
# [14] = growth inhibition, MDA-MB-436, cell-based, BGB or cisplatin combos, synergistic combos for chromothripsis tumors (AID 1671458; call rule not given here;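 also: cells exposed for 96 hours; 0% = vehicle DMSO and 100% = killing by high DMSO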); conditions: MDA-MB-436 breast carcinoma growth inhibition, drug combinations, stronger effect = higher value
# [15] = UWB1.289_BRCA1 ovarian cancer growth, cell-based, BGB or cisplatin combinations (AID 1671459; in the data active = inhibition above about 80%); conditions: UWB1.289 BRCA1 ovarian carcinoma, drug combinations, stronger effect = higher value
# [16] = drug combination toxicity in non-malignant astrocytes – cell-based, BGB or cisplatin IC20 combos, cytotoxicity control for chromothriptic childhood tumor combination screen (AID 1671460; in the data active = inhibition above about 80%;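 also: cells exposed to compounds for 96 hours before viability readout; 0% = vehicle and 100% = killing control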); conditions: Human astrocytes, viability inhibition, drug combinations, at 0.5 µM, stronger effect = higher value
# [17] = BT084 cell growth, single and combined drugs, ICGC_MB145, cisplatin and BGB IC40 combos (AID 1671461; in the data active = inhibition above about 80%;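 also: cells exposed to drugs for 96 hours; 0% = vehicle DMSO and 100% = high DMSO full killing control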); conditions: BT084 medulloblastoma cells, drug combinations, stronger effect = higher value
# [18] = RCMB18 cell growth, single agent and combined, cisplatin and BGB IC40 combos (AID 1671462; in the data active = inhibition above about 80%;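 also: cells exposed to compound for four days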); conditions: RCMB18 medulloblastoma cells, stronger effect = higher value
# [19] = CRL1545 cell growth, single agent and combined, cisplatin and BGB IC20 combos (AID 1671464; in the data active = inhibition above about 80%;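 also: cells exposed to compound for 96 hours before readout; 0% = vehicle DMSO and 100% = high DMSO killing control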); conditions: CRL1545 osteosarcoma cells, stronger effect = higher value
# [20] = measured here: combination with BGB IC40, at 0.05 µM
# [21] = measured here: with BGB IC20 combination, at 0.5 µM
# [22] = measured here: with cisplatin IC20 combination, at 0.5 µM
# [23] = measured here: combination with cisplatin, at 0.5 µM
# [24] = measured here: combination with cisplatin, at 5 µM
# NAD(+) hydrolase SARM1 (Homo sapiens), sequence (Q6SZW1 whole entry, looked up, the tested form may be a part): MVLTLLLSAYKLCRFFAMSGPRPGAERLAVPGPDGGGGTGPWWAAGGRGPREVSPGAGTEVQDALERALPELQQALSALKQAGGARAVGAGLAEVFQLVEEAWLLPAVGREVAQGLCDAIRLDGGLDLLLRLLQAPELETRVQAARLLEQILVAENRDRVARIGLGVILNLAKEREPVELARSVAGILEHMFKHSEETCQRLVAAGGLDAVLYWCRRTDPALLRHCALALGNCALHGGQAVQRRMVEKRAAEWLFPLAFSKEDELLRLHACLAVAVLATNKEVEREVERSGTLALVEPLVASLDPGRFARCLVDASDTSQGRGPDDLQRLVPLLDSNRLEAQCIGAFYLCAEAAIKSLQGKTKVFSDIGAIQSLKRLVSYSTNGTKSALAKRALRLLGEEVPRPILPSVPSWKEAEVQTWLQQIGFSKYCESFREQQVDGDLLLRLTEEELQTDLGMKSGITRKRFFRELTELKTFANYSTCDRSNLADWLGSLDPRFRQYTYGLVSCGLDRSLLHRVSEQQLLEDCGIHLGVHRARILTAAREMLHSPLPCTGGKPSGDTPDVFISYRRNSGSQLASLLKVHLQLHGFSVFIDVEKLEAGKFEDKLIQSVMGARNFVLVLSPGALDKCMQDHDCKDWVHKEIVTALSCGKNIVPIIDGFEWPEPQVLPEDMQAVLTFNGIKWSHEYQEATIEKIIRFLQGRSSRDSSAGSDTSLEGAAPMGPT
# Mitogen-activated protein kinase 7 (Homo sapiens), sequence (Q13164 whole entry, looked up, the tested form may be a part): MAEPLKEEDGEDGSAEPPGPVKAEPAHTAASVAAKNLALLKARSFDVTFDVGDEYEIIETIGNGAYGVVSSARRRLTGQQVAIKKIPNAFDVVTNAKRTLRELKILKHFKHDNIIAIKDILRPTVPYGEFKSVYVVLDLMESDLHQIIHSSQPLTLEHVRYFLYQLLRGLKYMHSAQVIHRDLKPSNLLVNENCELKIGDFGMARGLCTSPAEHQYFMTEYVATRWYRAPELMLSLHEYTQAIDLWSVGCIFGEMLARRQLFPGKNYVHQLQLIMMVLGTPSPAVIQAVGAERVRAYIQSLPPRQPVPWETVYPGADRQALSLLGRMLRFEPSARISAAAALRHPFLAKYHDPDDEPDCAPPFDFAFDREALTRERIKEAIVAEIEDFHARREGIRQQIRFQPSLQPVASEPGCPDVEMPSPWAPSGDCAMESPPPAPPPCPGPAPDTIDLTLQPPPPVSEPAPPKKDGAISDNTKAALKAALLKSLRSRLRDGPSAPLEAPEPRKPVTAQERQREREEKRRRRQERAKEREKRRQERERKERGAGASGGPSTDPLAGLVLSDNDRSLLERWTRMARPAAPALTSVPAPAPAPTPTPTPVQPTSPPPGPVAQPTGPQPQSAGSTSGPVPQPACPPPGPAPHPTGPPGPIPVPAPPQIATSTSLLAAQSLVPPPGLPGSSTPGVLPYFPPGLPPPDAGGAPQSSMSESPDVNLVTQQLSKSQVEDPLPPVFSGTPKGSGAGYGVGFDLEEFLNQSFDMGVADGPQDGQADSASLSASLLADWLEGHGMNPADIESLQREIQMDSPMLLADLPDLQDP
compound,measurement,setting,value
O=C(Nc1nc2ccccc2n1CCN1CCOCC1)c1cccc([N+](=O)[O-])c1,outcome,[1],inactive
CCOc1cc(N2CCC(O)CC2)ccc1Nc1ncc2c(n1)N(C)c1ccccc1C(=O)N2C,viability,"[2]; at 0.000305 µM, OCI-C5x cells, with rucaparib 10 µM, 100% = cells with rucaparib alone",123% (inactive)
same,viability,"[2]; at 0.000305 µM, OCI-C5x cells, without rucaparib",120% (inactive)
same,viability,"[2]; at 0.000305 µM, OCI-P5x cells, with rucaparib 20 µM, 100% = cells with rucaparib alone",94.3% (active)
same,viability,"[2]; at 0.000305 µM, OCI-P5x cells, without rucaparib",101% (inactive)
same,viability,"[2]; at 0.00122 µM, OCI-C5x cells, with rucaparib 10 µM, 100% = cells with rucaparib alone",122% (inactive)
same,viability,"[2]; at 0.00122 µM, OCI-C5x cells, without rucaparib",109% (inactive)
same,viability,"[2]; at 0.00122 µM, OCI-P5x cells, with rucaparib 20 µM, 100% = cells with rucaparib alone",99.4% (active)
same,viability,"[2]; at 0.00122 µM, OCI-P5x cells, without rucaparib",105% (inactive)
same,viability,"[2]; at 0.00488 µM, OCI-C5x cells, with rucaparib 10 µM, 100% = cells with rucaparib alone",119% (inactive)
same,viability,"[2]; at 0.00488 µM, OCI-C5x cells, without rucaparib",112% (inactive)
same,viability,"[2]; at 0.00488 µM, OCI-P5x cells, with rucaparib 20 µM, 100% = cells with rucaparib alone",91.8% (active)
same,viability,"[2]; at 0.00488 µM, OCI-P5x cells, without rucaparib",102% (inactive)
same,viability,"[2]; at 0.0195 µM, OCI-C5x cells, with rucaparib 10 µM, 100% = cells with rucaparib alone",124% (inactive)
same,viability,"[2]; at 0.0195 µM, OCI-C5x cells, without rucaparib",117% (inactive)
same,viability,"[2]; at 0.0195 µM, OCI-P5x cells, with rucaparib 20 µM, 100% = cells with rucaparib alone",94% (active)
same,viability,"[2]; at 0.0195 µM, OCI-P5x cells, without rucaparib",99.5% (active)
same,viability,"[2]; at 0.0781 µM, OCI-C5x cells, with rucaparib 10 µM, 100% = cells with rucaparib alone",131% (inactive)
same,viability,"[2]; at 0.0781 µM, OCI-C5x cells, without rucaparib",124% (inactive)
same,viability,"[2]; at 0.0781 µM, OCI-P5x cells, with rucaparib 20 µM, 100% = cells with rucaparib alone",96.6% (active)
same,viability,"[2]; at 0.0781 µM, OCI-P5x cells, without rucaparib",108% (inactive)
same,viability,"[2]; at 0.313 µM, OCI-C5x cells, with rucaparib 10 µM, 100% = cells with rucaparib alone",109% (inactive)
same,viability,"[2]; at 0.313 µM, OCI-C5x cells, without rucaparib",131% (inactive)
same,viability,"[2]; at 0.313 µM, OCI-P5x cells, with rucaparib 20 µM, 100% = cells with rucaparib alone",88.3% (active)
same,viability,"[2]; at 0.313 µM, OCI-P5x cells, without rucaparib",95.6% (active)
same,viability,"[2]; at 1.25 µM, OCI-C5x cells, with rucaparib 10 µM, 100% = cells with rucaparib alone",101% (inactive)
same,viability,"[2]; at 1.25 µM, OCI-C5x cells, without rucaparib",121% (inactive)
same,viability,"[2]; at 1.25 µM, OCI-P5x cells, with rucaparib 20 µM, 100% = cells with rucaparib alone",84.7% (active)
same,viability,"[2]; at 1.25 µM, OCI-P5x cells, without rucaparib",90.7% (active)
same,viability,"[2]; at 5 µM, OCI-C5x cells, with rucaparib 10 µM, 100% = cells with rucaparib alone",85.7% (active)
same,viability,"[2]; at 5 µM, OCI-C5x cells, without rucaparib",119% (inactive)
same,viability,"[2]; at 5 µM, OCI-P5x cells, with rucaparib 20 µM, 100% = cells with rucaparib alone",35.5% (active)
same,viability,"[2]; at 5 µM, OCI-P5x cells, without rucaparib",75.3% (active)
NC[C@@H]1O[C@H](O[C@H]2[C@@H](O)[C@H](O[C@@H]3[C@@H](O)[C@H](N)C[C@H](N)[C@H]3O[C@H]3O[C@H](CN)[C@@H](O)[C@H](O)[C@H]3N)O[C@@H]2CO)[C@H](N)[C@@H](O)[C@@H]1O,remaining NAD,[3],10 nM (inactive)
same,luciferase signal,[4],28 AU (inactive)
Cc1cn([C@@H]2O[C@H](CO)[C@@H](O)[C@@H]2F)c(=O)[nH]c1=O,inhibition,"[5]; at 0.5 µM, stronger effect = higher value",-22.2% (inactive)
same,inhibition,"[5]; measured here: combination with BGB IC20, at 0.005 µM",-21.4%
same,inhibition,"[5]; measured here: combination with BGB IC40, at 0.005 µM",24.6%
same,inhibition,[5]; [20],-36.4%
same,inhibition,"[5]; measured here: combination with cisplatin, at 0.5 µM, stronger effect = higher value",-29.1%
same,inhibition,"[5]; measured here: combination with cisplatin, at 5 µM, stronger effect = higher value",-25.8%
same,inhibition,"[6]; BGB combo, at 5 µM",-42.9%
same,inhibition,[6]; at 0.5 µM,15.9% (inactive)
same,inhibition,"[6]; cisplatin combo, at 5 µM",-14%
same,inhibition,[6]; [21],25%
same,inhibition,[6]; [22],22.2%
same,inhibition,"[6]; single agent, at 5 µM",-22.6%
same,inhibition,"[7]; BGB IC20 combo, at 0.005 µM",-11.3%
same,inhibition,"[7]; BGB IC40 combo, at 0.005 µM",-20.8%
same,inhibition,"[7]; BGB IC40 combo, at 0.05 µM",-28.4%
same,inhibition,[7]; at 0.5 µM,-27.1% (inactive)
same,inhibition,"[7]; cisplatin combo, at 0.05 µM",-35%
same,inhibition,"[7]; cisplatin combo, at 0.5 µM",-33.8%
same,inhibition,"[7]; cisplatin combo, at 5 µM",-27.5%
same,inhibition,"[7]; measured here: 5 uM single agent, at 5 µM",-20.1%
same,inhibition,[8]; at 0.5 µM,-24% (inactive)
same,inhibition,[8]; [20],-37.2%
same,inhibition,[8]; [23],-20.9%
same,inhibition,[8]; [24],-19%
same,inhibition,[9]; at 0.5 µM,7.88% (inactive)
same,inhibition,"[9]; measured here: with BGB IC20, at 0.5 µM",40.2%
same,inhibition,"[9]; measured here: with BGB IC20, at 5 µM",-1.08%
same,inhibition,"[9]; measured here: with cisplatin IC20, at 0.5 µM",-7.9%
same,inhibition,"[9]; measured here: with cisplatin IC20, at 5 µM",-2.9%
same,inhibition,"[9]; single agent, at 5 µM",6.67%
same,inhibition,[10]; at 0.5 µM,-20.9% (inactive)
same,inhibition,"[10]; measured here: combination with BGB at IC20, at 0.5 µM",-6.05%
same,inhibition,"[10]; measured here: combination with cisplatin at IC20, at 0.5 µM",-15.6%
same,inhibition,[11]; at 0.5 µM,-11.4% (inactive)
same,inhibition,"[11]; measured here: combo with BGB at IC20, at 0.5 µM",-16%
same,inhibition,"[11]; measured here: combo with cisplatin at IC20, at 0.5 µM",-8.28%
same,inhibition,[12]; at 0.5 µM,-3.54% (inactive)
same,inhibition,"[12]; measured here: inhibition with BGB combination, at 0.05 µM",-7.92%
same,inhibition,"[12]; measured here: inhibition with cisplatin combination, at 0.05 µM",2.99%
same,inhibition,[13]; at 0.5 µM,-27.6% (inactive)
same,inhibition,[13]; [23],-30.2%
same,inhibition,[13]; [24],-44.4%
same,inhibition,[14]; at 0.5 µM,-24.5% (inactive)
same,inhibition,"[14]; measured here: BGB combination, at 0.5 µM",-21.7%
same,inhibition,"[14]; measured here: BGB combination, at 5 µM",-19.5%
same,inhibition,"[14]; measured here: cisplatin combination, at 0.5 µM",-37.4%
same,inhibition,"[14]; measured here: cisplatin combination, at 5 µM",-37%
same,inhibition,"[15]; BGB combination, concentration series, at 5 µM",-5.53%
same,inhibition,[15]; at 0.5 µM,-5.97% (inactive)
same,inhibition,"[15]; cisplatin combination, concentration series, at 5 µM",11.6%
same,inhibition,[16],10.9% (inactive)
same,inhibition,[16]; measured here: combo with BGB IC20,14.5%
same,inhibition,[16]; measured here: combo with cisplatin IC20,15.4%
same,inhibition,[17]; at 0.5 µM,-12.8% (inactive)
same,inhibition,"[17]; cisplatin combination, at 0.5 µM",3.7%
same,inhibition,"[17]; cisplatin combination, at 5 µM",-127%
same,inhibition,"[17]; measured here: BGB IC40 combination 0.05 uM, at 0.05 µM",-18.9%
same,inhibition,"[17]; single agent, at 5 µM",-21.7%
same,inhibition,[18]; at 0.5 µM,-23.1% (inactive)
same,inhibition,"[18]; cisplatin combo, at 5 µM",-15.5%
same,inhibition,"[18]; measured here: BGB IC40 combination, at 0.05 µM",-13.9%
same,inhibition,[18]; [23],-19%
same,inhibition,"[18]; single agent, at 5 µM",-12.7%
same,inhibition,[19]; at 0.5 µM,12.7% (inactive)
same,inhibition,[19]; [21],6.33%
same,inhibition,[19]; [22],14.6%
same,inhibition,"[19]; single agent, at 0.05 µM",-20.4%
same,inhibition,"[19]; single agent, at 5 µM",5.83%
